# Assay outcomes from PubChem.
# Giardia killer – Giardia lamblia killing | Giardia lamblia trophozoite viability | activity change, % at 7.66 µM, hits read low | actives 0.15% (n = 340,000); in the data active = activity change below about -80%; inconclusive = between about -30% and that limit;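 note: parasites exposed to compound for two days anaerobically before the ATP read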
#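 Anaerobic 48 hrs incubation at 37 deg C of 100 trophozoites/well with test compounds; ATPLite 1-Step luminescence, 15-30 min RT, reports cellular ATP as viability.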
# TDP1 cell noCPT – qHTS for Inhibitors of human tyrosyl-DNA phosphodiesterase 1 (TDP1): qHTS in cells in absence of CPT. Potency, µM (top dose mostly 46.2 µM), for inactives: at the top dose activity change, negative = growth inhibition, most hits filed as inhibitors. DT40 Tdp1-/- hTDP1 cells, no CPT, ATP luminescence, 48 h. actives 15% (n = 420,000); note: potency is the fitted concentration of half-maximal effect; nearly all actives have a fitted effect of over 55% in size
#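 Chicken DT40 Tdp1-/- cells complemented with human TDP1, screened without camptothecin (DMSO vehicle only), 400 cells/well. Compounds pin-transferred, cells incubated at 37 °C for at least 48 hr. Growth read as ATP-dependent luminescence (CellTiter-Glo, 30 min at RT).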
# TDP1 inh – blocks human tyrosyl-DNA phosphodiesterase 1. Potency, µM (series often up to 130 µM), without a hit: at the highest dose activity change, negative = inhibition, usual class: inhibitors. recombinant TDP1, AlphaScreen DNA substrate cleavage. Q9NUW8. actives 0.28% (n = 350,000); note: potency is the fitted concentration of half-maximal effect; nearly all actives have a fitted effect of over 40% in size
# Target sequence (Q9NUW8 whole entry, looked up): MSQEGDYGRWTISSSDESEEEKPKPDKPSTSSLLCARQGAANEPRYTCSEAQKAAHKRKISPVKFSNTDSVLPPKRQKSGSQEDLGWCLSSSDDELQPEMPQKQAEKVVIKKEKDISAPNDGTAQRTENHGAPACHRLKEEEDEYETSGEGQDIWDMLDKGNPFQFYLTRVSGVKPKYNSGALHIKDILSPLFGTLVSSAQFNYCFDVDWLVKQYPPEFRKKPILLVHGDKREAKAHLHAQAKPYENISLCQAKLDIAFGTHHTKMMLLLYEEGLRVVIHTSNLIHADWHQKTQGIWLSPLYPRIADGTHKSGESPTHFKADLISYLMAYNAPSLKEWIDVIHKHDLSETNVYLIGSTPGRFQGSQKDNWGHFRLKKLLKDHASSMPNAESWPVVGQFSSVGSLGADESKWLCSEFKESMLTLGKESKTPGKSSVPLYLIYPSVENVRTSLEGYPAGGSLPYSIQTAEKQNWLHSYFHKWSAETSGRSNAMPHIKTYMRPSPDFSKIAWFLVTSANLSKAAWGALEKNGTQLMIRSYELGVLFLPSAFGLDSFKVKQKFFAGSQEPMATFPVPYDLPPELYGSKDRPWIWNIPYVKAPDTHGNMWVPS
#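 Compounds were preincubated with Tdp1 (1 nM final) for 15 min at room temperature before substrate (15 nM final) started a 5 min reaction; beads (10 ug/ml final) were then added for 10 min before AlphaScreen detection.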
# DT40 TDP1 CPT – growth inhibition of DT40 Tdp1-/-;hTDP1 cells with camptothecin (screen for TDP1 inhibitors); actives 12% (n = 420,000); Potency, µM (highest dose often 46.2 µM), inactives show top-dose activity change, negative = growth inhibition, actives largely listed as inhibitors; chicken DT40 Tdp1-/-;hTDP1 cells + 20 nM CPT, ATP luminescence, 48 h; note: potency is the fitted concentration of half-maximal effect; nearly all actives have a fitted effect of over 55% in size
#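 Cell growth measured by CellTiter-Glo luminescence after a minimum 48 h, 37 C compound exposure with 20 nM CPT in Tdp1-knockout DT40 cells stably expressing hTDP1, seeded 400/well; qHTS titration format.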
# IL-1B inflam inh – inflammasome signaling inhibition, IL-1 beta readout; activity change, % at 57.5 µM; AID 743279; actives 4.7% (n = 360,000); THP-1 LPS/ATP IL-1B secretion, AlphaLISA, 16 h; stronger effect = lower value; in the data active = activity change below about -50%; inconclusive = mostly about -30% to -49%
#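 THP-1 cells pretreated 1 hr with compounds (up to 57.5 uM final), then stimulated with LPS (250 ng/mL final) plus ATP (1.25 mM final); secreted IL-1B measured by AlphaLISA after 16 hr, decreased signal indicating inhibition.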
# ELG1 DNA repair – ELG1-dependent DNA repair inhibition | Potency, µM (series often up to 46.1 µM), for inactives: at the top dose activity change, negative = inhibition, usual class: inhibitors | actives 2.3% (n = 330,000) | HEK293T ELG1-luciferase reporter, luminescence, 16 h; DNA damage induced by 5-fluorouridine | AID 504467; note: potency is the fitted concentration of half-maximal effect; nearly all actives have a fitted effect of over 55% in size
#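 Overnight (16 hr) co-exposure of 2,000 cells/well to 5-fluorouridine and compound at 37 °C preceded detection. Luciferase was quantified via ONE-Glo luminescence; loss of signal denotes inhibition.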
# * marks the source's active call; other numbers are inactive results; ? = inconclusive; / = no result given; [ ] = another dose, or the depositor's remark. The list is not random: actives were taken first. Their share in the collection is about 19%. Unless noted, calls come from the whole dose curve; as a rule, active = well fitted curve in the direction sought with a large enough effect; inconclusive = small, poorly fitted or top-dose-only effect, or another doubt; inactive = no such curve, though single readings can be large; an effect the other way counts as inactive or inconclusive. % is set by controls: 0 for no effect and ±100 for the full control effect.
SMILES,Giardia killer,TDP1 cell noCPT,TDP1 inh,DT40 TDP1 CPT,IL-1B inflam inh,ELG1 DNA repair
COc1ccc2c(C)c(CC(=O)N3CCN(C(=O)C4COc5ccccc5O4)CC3)c(=O)oc2c1 (centres undefined),0,?,1%,-25%,-6,23µM*
CCc1cc(C(=O)/C=C/c2cc3c(cc2C)OCCO3)c(O)cc1O,/,11µM*,/,13µM*,/,/
COc1ccc(NC(=O)Cn2cc(C(=O)c3ccco3)c3ccccc32)cc1,2,?,5%,?,8,?
Cc1ccc(Nc2nc(CSc3nnc(-c4ccccc4C)n3C)cs2)cc1,-3,?,-3%,?,?,?
O=C(O)C[C@@H]1C(=O)O[C@@H]2C(COC(=O)c3cc(O)c(O)c(O)c3)O[C@@H](OC(=O)c3cc(O)c(O)c(O)c3)[C@@H](OC(=O)c3cc(O)c(O)c4c3[C@H]1[C@H](O)C(=O)O4)[C@H]2OC(=O)c1cc(O)c(O)c(O)c1 (some centres undefined),/,/,/,/,/,-2%
COc1ccc2ccc(OC)c(/C=N/NC(=O)c3cc4ccccc4o3)c2c1,/,18µM*,/,?,-4,/
CC(C)C(=O)N1CCCC1(C)C(=O)NCc1ccccn1 (centres undefined),/,31%,/,-18%,49,/
Cc1cccc2cc(CN(CCCO)C(=O)Nc3ccc(Cl)cc3)c(=O)[nH]c12,7,21µM*,4%,?,?,21µM*
CCOc1ccc(OCCSc2nc3ccccc3c(=O)[nH]2)cc1,-9,?,6%,?,26,0%
COc1ccc(N2C(=O)CSC23C(=O)N(CC(=O)NCCc2ccccc2)c2ccccc23)cc1 (centres undefined),/,?,3%,16µM*,/,/
O=C(Nc1sc2c(c1C(=O)O)CCC2)c1cccs1,-17,-16%,-2%,-7%,-4,?
O=S(Cc1ccc(Br)cc1)Cc1nnc(SCc2c(F)cccc2Cl)n1-c1ccccc1 (centres undefined),3,9.2µM*,0%,15µM*,-62*,23µM*
COc1ccc(CNC(=O)c2ccc3nc(C)c(N(C)Cc4ccc(NC(C)=O)cc4)n3c2)cc1,/,16µM*,/,13µM*,-7,/
O=C(CSc1nnc(-c2cccs2)n1-c1ccccc1)c1ccc2c(c1)OCCO2,-11,-22%,2%,-19%,-3,-7%
O=C(CSc1ccc2ccccc2c1)NCCc1ccc(O)c(O)c1,-22,23µM*,-5%,16µM*,-53*,8%
Cc1nn(CC(=O)NC(=O)NC2CCCC(C)C2C)c(=O)c(C#N)c1C (centres undefined),4,-15%,/,-26%,-11,1%
CCCCNC(=O)CNC(=O)c1nn(-c2ccc(OC)cc2)c(=O)c2ccccc12,-20,5%,/,-5%,15,-11%
Cc1cccc2c(=O)c(-c3ccc4c(c3)OCO4)c(NC(=O)c3ccco3)oc12,0,-26%,4%,?,15,10µM*
O=C(NCc1ccccn1)/C(=N/O)c1ccccc1,6,15µM*,-2%,15µM*,12,?
Cc1ccc(NC(=O)CCS(=O)(=O)c2ccccc2)cc1S(=O)(=O)N1CCCCCC1,-7,?,/,?,-3,?
CS(=O)(=O)c1ccc(-c2ccc3c(c2)CC(CNC(=O)C2(N4CCOCC4)CCCCC2)O3)cc1 (centres undefined),/,16µM*,/,-13%[9.04 µM],/,/
C[C@@H](C(=O)Nc1ccc2ccccc2c1)[C@@H]1C[C@@]1(C)[C@@H](NS(=O)(=O)c1ccc(-c2ccccc2)cc1)c1ccccc1,/,/,7%,/,/,/
CCN(CCCNC(=O)c1cc2cc3ccc(C)cc3nc2s1)c1ccccc1,/,26µM*,5%,?,/,/
CC(=O)N1c2ccc(S(=O)(=O)NCCC(=O)NC3CCCC(C)C3C)cc2CC1C (centres undefined),4,?,-1%,-45%,-52*,9.2µM*
Cc1nc2nc(-c3cccs3)[nH]c2cc1Br,12,16µM*,/,?,?,/
SMILES,Giardia killer,TDP1 cell noCPT,TDP1 inh,DT40 TDP1 CPT,IL-1B inflam inh,ELG1 DNA repair
Cc1ccc(C(=O)Nc2cc3[nH]c(=O)oc3cc2C)cc1,-22,12%,/,6%,37,-27%
CC(C)c1ccc(S(=O)(=O)N2CCN(C(=O)Cc3ccsc3)CC2)cc1,0,-26%,-5%,?,-1,10%
O=C(NCC(c1ccco1)S(=O)(=O)c1cccs1)c1c(F)cccc1F (centres undefined),/,?,5%,?,/,/
Cc1ccc(S(=O)(=O)N2CCN(c3ccc(C(F)(F)F)cc3[N+](=O)[O-])CC2)cc1,7,?,5%,?,-30,0%
CCCSc1nnc(Sc2nnnn2-c2ccccc2)s1,3,2.9µM*,5%,4.6µM*,-62*,0%
N#CC1=C(N)Oc2c(ccc3cccnc23)C1c1cccnc1 (centres undefined),-8,5.2µM*,0%,5.8µM*,62,?
O=C(O)C1C2CCC(O2)C1C(=O)Nc1cccc(Cl)c1 (centres undefined),-21,7%,/,5%,42,?
CCCCC(=O)Nc1ccc(C)c(S(=O)(=O)N2CCCCCC2)c1,1,?,-2%,?,-64*,-10%
CCOC(=O)CCCNC(=O)CSc1nc2ccc(OCC)cc2[nH]1,-21,8%,5%,7%,-9,?
CCOC(=O)c1ccc(Nc2c(-c3ccc(O)cc3)nc3nc[nH]n23)cc1,/,?,8%,?,/,/
Cn1c(SCc2ccc(Br)cc2)nc2c([nH]c3ccccc32)c1=O,/,9%,-5%,-5%,/,/
CNC(=O)c1[nH]cnc1C(=O)N[C@@H](CCCCNC(=O)OC(C)(C)C)C(=O)OC(C)(C)C,7,-12%,6%,?,2,0%
CCCn1nc(C(=O)OCC(=O)c2ccccc2)c2ccccc2c1=O,-2,-17%,0%,11%,21,2%
Cc1nnc(SCc2cc(=O)[nH]c(/N=C(\N)Nc3ccccc3Sc3ccccc3)n2)s1,-8,-3%,5%,-5%,25,-3%
CCOC(=O)C1CCN(c2nc(N)c3c(N)nc(SCC(=O)O)cc3c2C#N)CC1,11,?,28µM*,?,21,-21%
C=CCC[C@@H](Cc1ccc(F)cc1)C(=O)OCCNC(=O)[C@@H](CC=C)CC(=O)N(CCO)Cc1ccccc1,-9,21µM*,-1%,21µM*,-61*,-8%
FC(F)(F)c1ccc(CN2C[C@@H]3C(c4ccc(C(F)(F)F)cc4)C4(c5cccnc5)CC3(C4)[C@H]2c2ccccc2)cc1 (some centres undefined),?,15µM*,3%,15µM*,47,-2%
O=S(=O)(Nc1ccc(N2CCCCC2)cc1)c1ccccc1,-8,?,2%,?,-2,?
